Screens from PubChem.
Most compounds without a hit are left out; they make up all but 4.8% or so of the library.
PfHsp90 set2: growth inhibition of yeast expressing Plasmodium Hsp90; S. cerevisiae expressing PfHsp90, BacTiter-Glo ATP, 48 h; yeast lacking PDR1 and PDR3 efflux regulators; inhibition, % at 9.4 µM; 310,000 tested, 0.32% active;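 active = every replicate shows inhibition above about 80%, whatever the replicate mean, limit read from the data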
tim23-1 inh: tim23-1 yeast growth inhibition; S. cerevisiae tim23-1 growth, BacTiter-Glo luminescence, 24 h; inhibition, % at 20 µM; 330,000 tested, 1.3% active; AID 463212;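 active = growth inhibition of the mutant yeast at or above 50%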;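 also: temperature-sensitive mutant grown at 25 °C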
SKKanGAS inh: SKKanGAS growth inhibition; S. pyogenes SKKanGAS, kanamycin growth, BacTiter-Glo, 6 h; inhibition, % at 7.5 µM; 300,000 tested, 1.3% active;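 active = mean replicate score, as percent of positive control median, at least 50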;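 also: strain carries kanamycin resistance gene driven by streptokinase promoter and grows in 40 µg/ml kanamycin; loss of luminescence reflects streptokinase promoter inhibition or plain growth inhibition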
TIM10 inh: growth inhibitors of TIM10 yeast strain; S. cerevisiae TIM10 strain growth, BacTiter-Glo luminescence, 24 h; inhibition, % at 10 µM; 330,000 tested, 1.4% active; AID 463195;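 active = inhibition of 40% or more at the single tested concentration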;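 also: wild-type TIM10 isogenic control strain grown at permissive 25 °C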
NALP1 inh: blocks the NALP1 inflammasome reconstituted in yeast; S. cerevisiae NALP1/ASC/caspase-1 growth, X-gal OD620, 72 h; inhibition, % at 10 µM; 280,000 tested, 0.61% active; in the data active = inhibition mostly above about 24%, no sharp cut-off; inactive = mostly below about 32%
tim10-1 inh: inhibits growth of tim10-1 mutant yeast; S. cerevisiae tim10-1 ts strain growth, BacTiter-Glo, 24 h; inhibition, % at 20 µM; 330,000 tested, 2.2% active; AID 463190;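 active = inhibition of at least 40%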;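 also: mutant grown at 25 °C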
tim10 confirm: TIM10 yeast growth inhibition, confirmed. shares compounds with TIM10 inh. 4,600 tested, 63% active. S. cerevisiae tim10 strain growth, BacTiter-Glo luminescence, 24 h. AID 463215. inhibition, % at 10 µM;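 active = inhibition of yeast growth at or above a set limit in either of two replicates at 10 µM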; also: this counterscreen used the strain with wild-type TIM10
Of the large screens only hits and unclear results are named; the others gave an inactive call (follow-up assays come after a bar, where shown).

CC(=O)c1ccc(OCc2cc(C(=O)N(C)C(C)c3ccon3)no2)cc1 (stereo unspecified)	none
COc1cccc(C2=Nc3cccc4cccc(c34)N2)c1	none
CC(=O)N(CCc1ccccc1C)Cc1cc2cc(C)ccc2[nH]c1=O	none
O=CN(CCNc1ccccc1)c1ccccc1	none (no result: tim23-1 inh, SKKanGAS inh, TIM10 inh, NALP1 inh, tim10-1 inh)
CC1CCc2c(C(=O)Nc3nccs3)csc2C1 (stereo unspecified)	TIM10 inh 43 | tim10 confirm 43
CCOC(=O)CSc1nnc(CNC(=O)c2cccs2)n1Cc1ccccc1	none
Cc1ccc2nc(Cl)c3nnnn3c2c1	PfHsp90 set2 107, TIM10 inh 55 | tim10 confirm 71
Cc1c(NC(=O)C(C)C)cccc1-c1nc2ncccc2o1	none
CC1CN(Cc2ccccc2)c2nc3c(c(=O)n(C)c(=O)n3C)n2C1 (stereo unspecified)	none
CCOc1ccc(C(=O)NCC(=O)OCc2nnc(-c3ccccc3)o2)cc1OCC	TIM10 inh 50 (no result: SKKanGAS inh, NALP1 inh) | tim10 confirm inactive
Cc1nn(C)c(C)c1NC(=O)Nc1cccc(C(F)(F)F)c1	none
O=C(CSCc1ccc(Cl)cc1)Nc1ccc(S(=O)(=O)N2CCOCC2)cc1	TIM10 inh 43 | tim10 confirm inactive
CN(C)CCCNS(=O)(=O)c1cc(Cl)ccc1Cl	none (no result: PfHsp90 set2)
C=CCN(C(=O)CSc1nc2c(sc3ccccc32)c(=O)n1CCN(CC)CC)c1ccccc1	TIM10 inh 51.3 | tim10 confirm inactive
CCC1C(c2ccccc2)N(C)C(c2ccccc2)CC1(O)c1ccccc1 (stereo unspecified)	TIM10 inh 44 | tim10 confirm 34
CC(C)(C)c1ccc(-n2nc(C#N)c(Cl)cc2=O)cc1	PfHsp90 set2 100, TIM10 inh 48 | tim10 confirm 47
COC(=O)CC(NC(=S)NC(=O)c1ccccc1)c1ccc(Br)cc1 (stereo unspecified)	TIM10 inh 40.3 | tim10 confirm 36.9
Cc1cccc(NC(=O)CCCCCN2C(=O)[C@@H]3Cc4ccccc4CN3C2=O)c1	none
COc1cccc(N2CCN(C(=O)c3ccc4nc(N5CCCCC5)sc4c3)CC2)c1	none
COc1ccc(-c2n[nH]c(C)c2-c2ccc(Cl)cc2)c(O)c1OC	TIM10 inh 42 (no result: PfHsp90 set2) | tim10 confirm 33
Cc1ccc(C)c(OCCC(=O)N2CCN(S(=O)(=O)c3ccc([N+](=O)[O-])cc3)CC2)c1	TIM10 inh 53.1 (no result: SKKanGAS inh, NALP1 inh) | tim10 confirm inactive
CC(C)CC(NS(=O)(=O)c1ccc2c(c1)oc(=O)n2C)C(=O)N1CC=C(c2ccccc2)CC1 (stereo unspecified)	none (no result: SKKanGAS inh)
Cn1c(=O)c2c(nc(N3CCOCC3)n2CCc2ccccc2)n(C)c1=O	none
O=C(Nc1cccc(Cl)c1)c1cnn2cccnc12	TIM10 inh 52 | tim10 confirm 35
CC(=O)Nc1ccc(S(=O)(=O)NCCC(=O)N2CCCCC2)cc1	none (no result: PfHsp90 set2, NALP1 inh)
CCN1C(=O)C(CC(=O)Nc2ccc(OC)cc2)N(CCc2ccc(F)cc2)C1=S (stereo unspecified)	TIM10 inh 41.5 | tim10 confirm inactive
CC(c1ccccc1)n1cc(C(=O)NCc2cccnc2)nn1 (stereo unspecified)	TIM10 inh 51 | tim10 confirm inactive
COc1cc(/C=C(\C#N)C(=O)Nc2cccc3ncccc23)cc(OC)c1OC	TIM10 inh 42.0 | tim10 confirm inactive
O=C(C/C=N/OCc1ccc(Cl)cc1Cl)c1ccccc1	none
CCN1c2ccccc2-c2nc3ccccc3n2C1c1ccco1 (stereo unspecified)	TIM10 inh 40.2 | tim10 confirm 35.0
O=C1OC(c2ccccc2)=C/C1=C/c1cccs1	TIM10 inh 46 | tim10 confirm inactive
O=c1c(Cl)c(N2CCOCC2)cnn1-c1ncc(C(F)(F)F)cc1Cl	none
COc1ccc(N=Cc2c[nH][nH]c2=O)cc1	none
Cc1[nH]c2ccccc2c1/C=N/Nc1nc(Nc2ccc(F)cc2)nc(N2CCOCC2)n1	TIM10 inh 53 | tim10 confirm 34
CCc1nnc(NC(=O)CSc2nnc(-c3cc4ccccc4cc3O)n2CCOC)s1	none
O=C1N=c2ccccc2=C1c1sc(=S)n(NC(=O)c2ccccc2)c1O	none (no result: NALP1 inh)
O=C(CNc1ccc(F)cc1)N/N=C/c1c(O)ccc2ccccc12	SKKanGAS inh 96, TIM10 inh 44 | tim10 confirm 42
O=C(NC12CC3CC(CC(C3)C1)C2)N1CCN(S(=O)(=O)c2ccc(Cl)cc2)CC1	TIM10 inh 43 (no result: PfHsp90 set2) | tim10 confirm inactive
O=C1c2ccccc2C(=O)N1CCSc1ccccc1	none
CCC(C)(C)C1CCC(=NNC(=S)Nc2cccnc2)CC1 (stereo unspecified)	TIM10 inh 41 | tim10 confirm 45
CCn1cc(C(=O)O)c(=O)c2cc(F)c(N3CCN(C(=S)NC(=O)c4ccc(F)cc4)CC3)cc21	none
c1csc(C2C3=C(Nc4ncnn42)c2ccccc2OC3)c1 (stereo unspecified)	TIM10 inh 43.0 | tim10 confirm inactive
Cc1ccc(C(=O)Nc2ccccc2C(=O)N2CC3(C)CC2CC(C)(C)C3)cc1 (stereo unspecified)	TIM10 inh 44.4 | tim10 confirm inactive
COc1ccc(NC(=O)CSc2nc3nc(C)cc(C)n3n2)cc1	none
COc1ccc(Nc2nccc(N(C)C)c2C#N)cc1	TIM10 inh 54.6 | tim10 confirm inactive
O=C(Nc1cccc(F)c1)c1cc(S(=O)(=O)NCCC2=CCCCC2)ccc1F	TIM10 inh 41.9 | tim10 confirm inactive
Cc1ccc(NCc2nnc(SCC(=O)N3CCCc4ccccc43)o2)c(C)c1	none (no result: PfHsp90 set2)
O=C(CCC(=O)N1CCN(c2cccc(Cl)c2)CC1)N1CCN(c2ccccc2)CC1	none
Cc1ccc2c(C)c(C(=O)NCCc3ccco3)oc2c1C	TIM10 inh 97.2 | tim10 confirm inactive
COC(=O)c1c(NC(=O)Cc2ccccc2)sc(C)c1C	none
COc1cc(C(=O)Oc2cccc(C=O)c2)cc(OC)c1OC	none
O=C(/C=C/c1ccccc1)Nc1ccc(C(=O)N2CCCCC2)cc1	TIM10 inh 48 | tim10 confirm inactive
C=CCNC(=O)c1ccc2nc(Cc3ccc(OC)cc3)oc2c1	none (no result: tim23-1 inh, TIM10 inh, NALP1 inh, tim10-1 inh)
C=CCn1c(SCc2c(Cl)cccc2Cl)nnc1-c1cccnc1	TIM10 inh 40.6 | tim10 confirm inactive
CCC(=O)C1CCCN(C(=O)CCc2nnc(-c3ccc(C(C)=O)s3)o2)C1 (stereo unspecified)	none
Cn1ccc(C(=O)OCC(=O)Nc2cccc(Cl)c2)n1	none
COC(=O)c1cccc(NC(=O)NC23CC4CC(CC(C4)C2)C3)c1	TIM10 inh 48 | tim10 confirm 38
COC(=O)NC(NS(=O)(=O)c1ccccc1)(C(=O)OC)C(F)(F)F (stereo unspecified)	none
